Each structure is given as a SMILES string. Records with an inconclusive call do not appear. Calls of active or inactive are those of the source. Unless noted, the call rests on the fitted dose curve; in most records, active means well fitted inhibition curve with a large enough effect; inconclusive means small, poorly fitted or top-dose-only effect; inactive means flat fitted curve, though single readings scatter.

Data on nine molecules can be found in PubChem BioAssay (NCATS).

A short description of experiment [1]: qHTS drug screen for cell cycle checkpoint inhibitors in PARPi-resistant BRCA-mutant ovarian cancer cell lines. (AID 1963452; calls by dose curve). To be noted: PEO1/OlaR viability, CellTiter-Glo luminescence, 96 h, stronger effect = lower value. The method, boiled down:
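PEO1, PEO4 and PEO1/OlaR ovarian cancer cells, 600 per well, exposed 96 h at 37C to a dilution series. Viability read by CellTiter-Glo luminescence, normalized to DMSO and empty wells; activity summarized as Z-AUC.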
In general terms: qHTS replaces the single test concentration by a dilution series.

The nature of experiment [2]: qHTS for identification of novel therapeutic agents for treatment of microphthalmiaassociated transcription factor (MiT) renal cell carcinoma (RCC) (AID 1963991). Conditions: CellTiter-Glo, 48 h, stronger effect = lower value. An outline of the steps: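 Viability of three TFE3-fusion renal carcinoma lines measured by CellTiter-Glo after 48 h treatment with each of 1912 compounds at 11 concentrations. Responses scaled between DMSO (100%) and empty wells (0%) before curve fitting.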

Experiment [3] can be described thus: qHTS profiling for inhibitors of Plasmodium falciparum proliferation (AID 504749). Further: potency means the concentration at half of the fitted maximal effect.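 On activity, negative = inhibition: 0% = DMSO vehicle and full inhibition = artemisinin control.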 On all read-outs here: nearly all actives have a fitted effect of over 60% in size. To be noted: P. falciparum in erythrocytes, SYBR Green DNA, 72 h; for activity, negative = inhibition: at 28.7 µM (top of the series). An outline of the steps:
(§1)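 SYBR Green fluorescence of parasite DNA, read after lysis and overnight dark incubation, measured growth over 72 h in erythrocyte culture at 0.3% parasitemia and 2.5% hematocrit. Data normalised to DMSO and 0.29 uM artemisinin, with plate-drift correction.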

Experiment [4] concerns 3D7. The description is as above. Conditions: P. falciparum in erythrocytes, SYBR Green DNA, 72 h; series mostly up to 28.7 µM. The method, boiled down:
as §1

Experiment [5] concerns 7G8. The experiment is described as above. Conditions: P. falciparum in erythrocytes, SYBR Green DNA, 72 h; series mostly up to 28.7 µM. The method, boiled down: as §1
Experiment [6] deals with AA1029. Described as above. To be noted: P. falciparum in erythrocytes, SYBR Green DNA, 72 h; series mostly up to 28.7 µM. An outline of the steps:
as §1

Experiment [7] deals with AS120. Described as above. Conditions: P. falciparum in erythrocytes, SYBR Green DNA, 72 h; series mostly up to 28.7 µM. An outline of the steps: as §1
Experiment [8] relates to ATS189. Described as above. Conditions: P. falciparum in erythrocytes, SYBR Green DNA, 72 h; series mostly up to 28.7 µM. An outline of the steps:
as §1

[9] abbreviates: measured here: PEO1 parental Z-AUC.

Regarding `NCCS(=O)(=O)O`, the Z-AUC in experiment [1] is 1.22 (inactive); in experiment [1] (setting [9]), 0.571; in experiment [1] (measured here: PEO4 Z-AUC), 0.568. The z-score in experiment [2] (TFE3-RCC UOK109 viability, measured here: UOK109 Z-AUC) was determined as 0.929; in experiment [2] (TFE3-RCC viability, measured here: UOK124 Z-AUC) it was 0.854; in experiment [2] (TFE3-RCC viability, measured here: UOK145 Z-AUC), 0.716. Further, the activity, negative = inhibition is 5.98% (inactive) in experiment [3] (parasite line A) and -25.3% (inactive) in experiment [3] (parasite line B). For the same molecule, the Potency result in experiment [4], in experiment [5], in experiment [6], in experiment [7] and in experiment [8] was “inactive” each time.
In the case of `CC(C)NCC(O)COc1ccc(CCOCC2CC2)cc1` (configuration not stated), the Z-AUC in experiment [1] was 1.3 (inactive); in experiment [1] (setting [9]) it was 0.99; in experiment [1] (measured here: PEO4 Z-AUC), 1.01. Also, the activity, negative = inhibition was 13.9% (inactive) in experiment [3] (parasite line A) and -3.18% (inactive) in experiment [3] (parasite line B). Moreover, the Potency entry in experiment [4], in experiment [6] and in experiment [7] was “inactive” in each case. Besides, the Potency in experiment [5] is 11.2 µM (active).
`O=c1c(-c2ccc(O)cc2)coc2cc(O)cc(O)c12`: the Z-AUC in experiment [1] was 0.848 (inactive); in experiment [1] (setting [9]), 0.793; in experiment [1] (measured here: PEO4 Z-AUC), -0.435. The activity, negative = inhibition in experiment [3] (parasite line A) is -2.63% (inactive); in experiment [3] (parasite line B), -14.6% (inactive). For the same molecule, the Potency entry in experiment [4], in experiment [5], in experiment [6], in experiment [7] and in experiment [8] was “inactive” in each case.
In the case of `COc1ccc2[nH]cc(CCNC(C)=O)c2c1`, the Z-AUC is 1.13 (inactive) in experiment [1], 1.56 in experiment [1] (setting [9]) and 1.13 in experiment [1] (measured here: PEO4 Z-AUC). The activity, negative = inhibition in experiment [3] (parasite line A) was 6.49% (inactive); in experiment [3] (parasite line B) it was 12.1% (inactive). Also, the Potency result in experiment [4], in experiment [5], in experiment [6], in experiment [7] and in experiment [8] was “inactive” each time.
As to `O=C(c1ccc(OCCN2CCCCC2)cc1)c1c(-c2ccc(O)cc2)sc2cc(O)ccc12`, the Z-AUC was 0.6 (inactive) in experiment [1], 0.409 in experiment [1] (setting [9]) and 0.0416 in experiment [1] (measured here: PEO4 Z-AUC). Moreover, the Potency in experiment [3] (parasite line A) was 2.82 µM (active); in experiment [3] (parasite line B), 11.2 µM (active); in experiment [4] it was 2 µM (active); in experiment [5], 2.51 µM (active); in experiment [6] it was 11.2 µM (active); in experiment [7], 2.82 µM (active).
Consider `CC12CC3CC(C)(C1)CC(N)(C3)C2`, for which the Z-AUC was 1.05 (inactive) in experiment [1], 0.978 in experiment [1] (setting [9]) and 0.935 in experiment [1] (measured here: PEO4 Z-AUC). Further, the activity, negative = inhibition was 13.9% (inactive) in experiment [3] (parasite line A) and 1.67% (inactive) in experiment [3] (parasite line B). The Potency entry in experiment [4], in experiment [7] and in experiment [8] was “inactive” in each case. Moreover, the Potency in experiment [5] is 8.91 µM (active); in experiment [6], 10 µM (active).
`CN(Cc1cnc2nc(N)nc(N)c2n1)c1ccc(C(=O)N[C@@H](CCC(=O)O)C(=O)O)cc1`: the results for the Z-AUC in experiment [1], in experiment [1] (setting [9]) and in experiment [1] (measured here: PEO4 Z-AUC) were 0.203 (inactive), 0.268 and 0.255, respectively. Moreover, the Potency was 0.112 µM (active) in experiment [3] (parasite line A); 0.141 µM (active) in experiment [3] (parasite line B); 0.141 µM (active) in experiment [4]; 0.126 µM (active) in experiment [5]; 0.141 µM (active) in experiment [7]. Besides, in experiment [6], the Potency entry is “inactive”.
As to `CC#C[C@]1(O)CC[C@H]2[C@@H]3CCC4=CC(=O)CCC4=C3[C@@H](c3ccc(N(C)C)cc3)C[C@@]21C`, the Z-AUC in experiment [1] was 1.15 (inactive); in experiment [1] (setting [9]) it was 0.225; in experiment [1] (measured here: PEO4 Z-AUC), 0.142. Further, the Potency in experiment [3] (parasite line A) is 8.91 µM (active); in experiment [3] (parasite line B), 8.91 µM (active); in experiment [4], 8.91 µM (active); in experiment [5], 2.82 µM (active); in experiment [6] it was 12.6 µM (active); in experiment [7], 7.08 µM (active).
For the molecule `CN(C)CCC=C1c2ccccc2C=Cc2ccccc21`, the figures for the Z-AUC in experiment [1], in experiment [1] (setting [9]) and in experiment [1] (measured here: PEO4 Z-AUC) were -0.345 (inactive), 0.579 and 0.349, respectively. Moreover, the activity, negative = inhibition is -3.11% (inactive) in experiment [3] (parasite line A) and -19.2% (inactive) in experiment [3] (parasite line B). The Potency result in experiment [4] and in experiment [8] was “inactive” throughout. For the same molecule, the Potency in experiment [5] was 7.94 µM (active).
